HCV inhibitor: inhibitors of hepatitis C virus infection; Huh7.5.1 HCVcc-Cre infection, luciferase reporter, 44 h; Potency, µM (highest dose often 41.8 µM), most hits filed as inhibitors; actives 3.4% (n = 340,000); AID 651820
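Reporter virus HCVcc-Cre (~0.5 moi) infects cells exposed to compound; seeding density 1,000 cells/well with 4 h settling beforehand. Luminescence, 15 sec read, taken 44 h post-infection following a 15 min RT substrate incubation.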
Pf growth 48h: inhibits P. falciparum growth in the first generation, 48 h. P. falciparum luciferase growth in erythrocytes, 48 h. Potency, µM (titrated, usually from 28.7 µM), usual class: inhibitors. actives 5.9% (n = 310,000)
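Luminescence readout; reporter = integrated firefly luciferase in P. falciparum. RBC culture at 2% hematocrit, 0.1% parasitemia final, 37 C/5% CO2; decreased signal taken as growth inhibition.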
Cycloheximide cs: counter-screen for Shiga toxin inhibitors: cycloheximide protein synthesis inhibition; max response, %; actives 12% (n = 300,000); cell reporter, cycloheximide protein synthesis inhibition counterscreen; in the data active = max response mostly above about 13%, no sharp cut-off; inactive = mostly below about 14%; also: read at 38.3 µM for the half of the compounds with a filed dose
Shiga toxin inh: inhibitors of Shiga toxin in Vero cells; Vero cells, Shiga toxin protein synthesis inhibition reporter; inhibition, % at 38.7 µM; actives 9.2% (n = 290,000); AID 2315; in the data active = inhibition mostly above about 28%, no sharp cut-off; inactive = mostly below about 43%
HCMV antiviral: blocks human cytomegalovirus replication | activity change, negative = inhibition, % at 57.5 µM | HFF cells, HCMV-luciferase reporter, 72 h; hits give low values | actives 4.5% (n = 410,000); in the data active = activity change below about -60%; inconclusive = no clear call, values can overlap the other calls; inactive = above about -39%
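Screen run at 2 compound doses on HFFs infected with reporter HCMV, MOI 1 PFU/cell. Luciferase activity from cell lysates at 72 h post infection gave inhibition relative to buffer-only and Salinomycin wells.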
Pf growth 96h: P. falciparum growth inhibition at 96 hours; actives 6.9% (n = 320,000); P. falciparum luciferase reporter growth, 96 h; Potency, µM (titrated, usually from 28.7 µM), actives largely listed as inhibitors
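Infected RBCs, 2% Hct / 0.05% parasitemia final; luciferase-reporter P. falciparum; cpd 96 h, 37 C, 5% CO2; luciferase detection reagent; luminescence.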
Of the large screens only hits and unclear results are named; the others gave an inactive call. A selection: hits, their analogues and other compounds. The true share with any hit is near 21%. Unless noted, calls follow the shape of the dose curve; as a rule, active = well fitted inhibition curve with a large enough effect; inconclusive = small, poorly fitted or top-dose-only effect, or another doubt; inactive = no such curve, though single readings can be large or run the other way.

Cc1cc(C(=O)N2CCc3c([nH]c4ccccc34)C2c2cccc(Cl)c2)nn1C (centres undefined)	HCV inhibitor inconclusive, Pf growth 48h inconclusive, Cycloheximide cs 45.5, Shiga toxin inh 49.8, Pf growth 96h 11.7µM
O=C1OCCC1Sc1nnnn1-c1ccc(Cl)cc1 (centres undefined)	HCV inhibitor inconclusive, Pf growth 96h inconclusive
CC(=O)Nc1ccc(NC(=O)CSc2nccn2Cc2ccc3c(c2)OCO3)cc1	none (no result: HCV inhibitor, Pf growth 48h, Cycloheximide cs, Shiga toxin inh, Pf growth 96h)
COc1ccc(C(=O)CN2CCN(CCN3C(=O)c4cccc5cccc(c45)C3=O)CC2)cc1	HCV inhibitor 10µM (no result: Pf growth 48h, Cycloheximide cs, Shiga toxin inh, Pf growth 96h)
Cc1ccc(CN2C(=O)C3CCCN3c3ccc(C#N)cc32)cc1 (centres undefined)	Pf growth 48h inconclusive, Pf growth 96h 1.7µM (no result: HCV inhibitor, HCMV antiviral)
O=Cc1cn(-c2ccccc2)nc1-c1cc2cc(O)ccc2oc1=O	none (no result: Pf growth 96h)
Cc1ccc(NC(=S)NCc2cccs2)c(C)c1	none (no result: Pf growth 48h)
COc1ccc(CNCc2c(C(=O)O)n(Cc3ccc(F)cc3)c3cc(C)ccc23)cc1OC	HCMV antiviral -68 (no result: HCV inhibitor, Pf growth 48h, Cycloheximide cs, Shiga toxin inh, Pf growth 96h)
O=C(Nc1ncc(Cc2ccccc2Cl)s1)c1ccc(-c2cccc([N+](=O)[O-])c2)o1	HCV inhibitor 22µM, Pf growth 48h inconclusive, HCMV antiviral -63
COCCCn1c(SCC(=O)Nc2ccc(NC(C)=O)cc2)nc2sc3c(c2c1=O)CCC3	Pf growth 48h inconclusive
O=C(Nc1cc(Cl)cc(Cl)c1)c1ccc(F)c(S(=O)(=O)N2CCc3ccccc32)c1	HCMV antiviral -96 (no result: HCV inhibitor, Pf growth 48h, Cycloheximide cs, Shiga toxin inh, Pf growth 96h)
CN1CCSc2ccc(C(=O)NCc3cccc(Br)c3)cc21	Pf growth 48h inconclusive, Cycloheximide cs 10.9, Pf growth 96h inconclusive
CC(C)C(=O)c1cc2c(cc1NC(=O)c1ccccc1F)OCCO2	none (no result: HCV inhibitor, Pf growth 48h, Cycloheximide cs, Shiga toxin inh, Pf growth 96h)
CCOC(=O)c1c(NC(=O)CN2C(=O)NC3(CCCCC3)C2=O)sc(C)c1-c1ccc(C)cc1	Pf growth 48h 14.7µM, Pf growth 96h 9.28µM
CCOC(=O)c1[nH]c(C)c(C(=O)Nc2ccc(F)cc2)c1C	none (no result: Pf growth 48h)
COc1ccc(CCNC(=O)c2ccc(NC(=O)CC3SC(N4CCCC4)=NC3=O)cc2)cc1 (centres undefined)	Pf growth 48h inconclusive, Pf growth 96h inconclusive (no result: Cycloheximide cs, Shiga toxin inh)
CCOc1cc(C(=O)Nc2ccc(C)cc2O)ccc1OCC(=O)N1CCOCC1	HCV inhibitor inconclusive, Pf growth 48h inconclusive, Pf growth 96h inconclusive (no result: Cycloheximide cs, Shiga toxin inh)
FC(F)(F)c1cc(-c2cnc3ccc(NCc4ccco4)nn23)cc(C(F)(F)F)c1	none (no result: HCV inhibitor, Pf growth 48h, Cycloheximide cs, Shiga toxin inh, Pf growth 96h)
Cc1ccc(C(=O)C(C)N(C(=O)c2ccc(Cl)cc2Cl)N2C(=O)CCCC2=O)cc1 (centres undefined)	Pf growth 96h 11.7µM
Cc1cccc(C)c1NC(=O)C(Nc1ccccc1)c1ccccc1F (centres undefined)	none (no result: HCV inhibitor, Pf growth 48h, Cycloheximide cs, Shiga toxin inh, Pf growth 96h)
CCOc1ccc(N2CC(C(=O)N3CCCC3)CC2=O)cc1 (centres undefined)	HCMV antiviral inconclusive, Pf growth 96h 11.7µM
NC(N)=N/N=C/c1ccc(OCc2ccc(Cl)cc2)cc1	HCV inhibitor inconclusive, Pf growth 48h 0.33µM, Pf growth 96h 2.3µM
Nc1cc(C(=O)Nc2ccccc2F)ccc1N1CC2CC(C1)c1cccc(=O)n1C2 (centres undefined)	none (no result: HCV inhibitor, Pf growth 48h, Cycloheximide cs, Shiga toxin inh, Pf growth 96h)
CCS(=O)(=O)n1nc(-c2ccccc2)nc1N	none
CCN=C1S/C(=C\c2sccc2C)C(=O)N1CC	HCV inhibitor inconclusive, Cycloheximide cs 19, Shiga toxin inh 31
COc1ccc(NC(=O)N2CCc3c(sc4c3CCCC4)C2c2ccc(F)cc2)cc1 (centres undefined)	none (no result: HCV inhibitor, Pf growth 48h, Cycloheximide cs, Shiga toxin inh, Pf growth 96h)
CN(C)CCCOc1ccc(C(C)(C)c2ccccc2)cc1	HCV inhibitor 11µM (no result: Pf growth 48h)
COc1ccc2[nH]c3c(=O)n(CCCCC(=O)NCCC(C)C)c(=S)[nH]c3c2c1	Pf growth 48h inconclusive, Pf growth 96h 5.2µM
O=C(NCCc1ccc(C(F)(F)F)cc1)c1ccc(Cl)nc1	Pf growth 48h inconclusive
Cc1csc(NC(=O)CSc2nnc(C)c(=O)n2N)n1	none
C=CCn1c(SCC(C)=O)nc2scc(-c3ccco3)c2c1=O	none
CCOc1ccc(Nc2nc3ccccc3n2C)cc1	none (no result: Pf growth 48h, Cycloheximide cs, Shiga toxin inh, Pf growth 96h)
Cc1ccc(S(=O)(=O)N2CCC(C(=O)Nc3ccc(S(=O)(=O)N4CCCC4)cc3)CC2)cc1	Pf growth 48h 13µM, Pf growth 96h 4.7µM (no result: Cycloheximide cs, Shiga toxin inh)
CCCCC(=O)Nc1ccc(C(=O)NCCc2ccccc2)cc1	Cycloheximide cs 31, Pf growth 96h inconclusive
CCCCC(=O)N(C)c1c(CC)nc2c(OCCC3CCCCC3)cccn12	HCMV antiviral -98 (no result: HCV inhibitor, Pf growth 48h, Cycloheximide cs, Shiga toxin inh, Pf growth 96h)
COc1ccc(F)c(CN2CCN(CCc3ccccc3)C(CCO)C2)c1 (centres undefined)	Pf growth 96h 3.7µM (no result: Shiga toxin inh)
O=C(CCc1nnc(CCCCc2ccccc2)o1)N1CCN(CCO)CC1	none
O=C(COc1ccc(Cl)cc1)Nc1nnc(-c2ccco2)o1	Pf growth 96h inconclusive
CC1=C(C(=O)Nc2ccccc2)C(c2ccc[nH]2)n2ncnc2N1 (centres undefined)	HCMV antiviral inconclusive (no result: HCV inhibitor, Cycloheximide cs, Shiga toxin inh)
O=C(NCCN1CCOCC1)C1CC(=O)N(c2ccc(Cl)cc2)C1 (centres undefined)	HCMV antiviral inconclusive

Bioassay records from PubChem BioAssay.
